# Records with an inconclusive call do not appear. The source made the active and inactive calls. Unless noted, the call rests on the fitted dose curve; in most records, active means well fitted curve in the direction sought with a large enough effect; inconclusive means small, poorly fitted or top-dose-only effect, or another doubt; inactive means no such curve, though single readings can be large; an effect the other way counts as inactive or inconclusive.
# Assays:
# [1] = qHTS Assay for Identifying Gametocytocidal Compounds (AID 743244); further: potency means the concentration at half of the fitted maximal effect; details: P. falciparum 3D7 stage III-V gametocytes, alamarBlue, 72 h; max response: stronger effect = lower value
# Method in brief: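 P. falciparum 3D7 stage III–V gametocytes (20,000 cells/well) were exposed to compounds for 72 h at 37 °C, 5% CO2. AlamarBlue was then added for 24 h; decreased resorufin fluorescence (Ex 525/Em 598 nm) indicated loss of viability.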
# [2] = qHTS profiling for inhibitors of Plasmodium falciparum (3D7) proliferation (AID 743322);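 further: infected erythrocytes exposed to compound for 72 h before lysis; 100% = DMSO vehicle wells and 0% = 0.29 µM artemisinin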; details: P. falciparum 3D7 proliferation; at 28.7 µM (top of the series) unless noted
# Method in brief: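 Parasite DNA was quantified by SYBR Green I fluorescence (ex 485, em 535 nm) after overnight lysis in saponin/Triton buffer at room temperature. Cultures at 0.3% parasitemia and 2.5% hematocrit were first exposed to compound for 72 h at 37 C; signals were normalised to artemisinin (0.29 uM) and vehicle wells.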
# [3] = qHTS profiling for inhibitors of Plasmodium falciparum (DD2) proliferation (AID 743323; call rule not given here); details: lower = more inhibition; at 28.7 µM (top of the series) unless noted
# Method in brief: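 Parasite proliferation measured via DNA-dye fluorescence, as uninfected erythrocytes lack DNA. Cultures at 0.3% parasitemia and 2.5% hematocrit incubated 72 h with compound; signal scaled between vehicle and 0.29 uM artemisinin wells.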
# [4] = qHTS profiling for inhibitors of Plasmodium falciparum (HB3) proliferation (AID 743324); details: Plasmodium falciparum HB3 blood-stage proliferation; at 28.7 µM (top of the series) unless noted;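 further: 100% = DMSO vehicle wells and 0% = artemisinin-treated control wells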
# Method in brief: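 SYBR Green fluorescence (485 ex/535 em) of lysed cultures, incubated overnight at room temperature in the dark, quantifies parasite DNA. Infected erythrocytes at 0.3% parasitemia and 2.5% hematocrit were exposed 72 h; values normalized to DMSO and 0.29 uM artemisinin controls.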
# [5] = target: Bile acid receptor (Homo sapiens) (UniProt Q96RI1); test: qHTS assay for small molecule agonists of farnesoid X receptor signaling (AID 588527; calls by dose curve;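 further: 0% = vehicle basal and 100% = reference agonist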); details: HEK293T FXR-UAS-bla, beta-lactamase ratio, 16 h; activation: stronger effect = higher value
# Chain of Bile acid receptor (Homo sapiens) (Q96RI1 whole entry, looked up): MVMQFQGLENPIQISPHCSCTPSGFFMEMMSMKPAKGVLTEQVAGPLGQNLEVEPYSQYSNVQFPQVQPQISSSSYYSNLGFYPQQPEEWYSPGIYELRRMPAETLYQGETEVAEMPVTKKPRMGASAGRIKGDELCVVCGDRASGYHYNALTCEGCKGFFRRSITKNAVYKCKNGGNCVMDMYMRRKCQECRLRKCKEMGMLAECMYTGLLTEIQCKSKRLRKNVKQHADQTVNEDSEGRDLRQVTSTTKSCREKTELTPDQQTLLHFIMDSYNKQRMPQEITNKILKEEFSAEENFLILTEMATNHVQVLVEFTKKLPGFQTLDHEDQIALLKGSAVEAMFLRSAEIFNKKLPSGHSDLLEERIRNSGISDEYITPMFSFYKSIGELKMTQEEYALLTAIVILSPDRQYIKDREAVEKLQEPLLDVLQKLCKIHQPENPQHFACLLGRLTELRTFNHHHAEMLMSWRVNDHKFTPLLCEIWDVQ
# Method in brief: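 Quantitative HTS used FXR-UAS-bla HEK293T cells with 16 h compound incubation at 37 C. EC50 values came from concentration-response curves normalized to chenodeoxycholic acid.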
# [6] = target: Peroxisome proliferator-activated receptor gamma (Homo sapiens) (UniProt P37231); test: qHTS assay for small molecule agonists of peroxisome proliferator-activated receptor gamma signaling (AID 588536; active means well fitted curve in the direction sought with a large enough effect in the signal ratio, with a control signal flat, not every such curve was filed as active; the % refers to the signal ratio;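 further: 0% = DMSO basal wells and 100% = rosiglitazone at 2 µM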)
# Chain of Peroxisome proliferator-activated receptor gamma (Homo sapiens) (P37231 whole entry, looked up): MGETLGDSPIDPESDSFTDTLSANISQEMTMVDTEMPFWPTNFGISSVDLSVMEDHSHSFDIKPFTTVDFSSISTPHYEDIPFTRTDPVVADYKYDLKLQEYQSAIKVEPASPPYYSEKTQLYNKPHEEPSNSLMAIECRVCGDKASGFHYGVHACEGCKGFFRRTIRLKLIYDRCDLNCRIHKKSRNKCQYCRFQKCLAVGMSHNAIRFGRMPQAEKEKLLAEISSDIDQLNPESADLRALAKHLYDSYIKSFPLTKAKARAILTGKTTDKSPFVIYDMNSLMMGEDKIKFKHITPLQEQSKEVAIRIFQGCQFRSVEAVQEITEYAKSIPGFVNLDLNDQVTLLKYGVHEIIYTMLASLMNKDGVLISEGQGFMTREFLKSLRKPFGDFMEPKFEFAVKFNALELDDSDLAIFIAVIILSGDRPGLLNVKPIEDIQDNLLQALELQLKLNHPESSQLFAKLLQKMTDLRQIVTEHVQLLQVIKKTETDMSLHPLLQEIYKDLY
# Method in brief: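 Using GeneBLAzer HEK293 cells, response was quantified by CCF4 fluorescence and normalized between basal DMSO (0%) and rosiglitazone 2 uM (100%); curves yielded half-maximal stimulation concentration and efficacy.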
# [7] = target: Peroxisome proliferator-activated receptor gamma (Homo sapiens) (UniProt P37231); test: qHTS assay for small molecule antagonists of peroxisome proliferator-activated receptor gamma signaling (AID 588537; active means well fitted inhibition curve with a large enough effect in the signal ratio, with a control signal flat, not every such curve was filed as active; the % refers to the signal ratio;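 further: reporter cells co-stimulated with 50 nM rosiglitazone agonist during compound treatment; % of control where 0% means no effect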)
# Method in brief: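 Fluorescence at 460 and 530 nm (405 nm excitation) reported beta-lactamase cleavage of CCF4 after 2 h room-temperature loading. HEK293 reporter cells in 1% charcoal/dextran-treated FBS had received compound and rosiglitazone for 16 h.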
# [8] = target: Thyroid hormone receptor beta (Homo sapiens) (UniProt P10828); test: qHTS assay for small molecule agonists of thyroid hormone receptor beta signaling (AID 588545; calls by dose curve;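 further: 0% = DMSO only and 100% = 10 nM T3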)
# Chain of Thyroid hormone receptor beta (Homo sapiens) (P10828 whole entry, looked up): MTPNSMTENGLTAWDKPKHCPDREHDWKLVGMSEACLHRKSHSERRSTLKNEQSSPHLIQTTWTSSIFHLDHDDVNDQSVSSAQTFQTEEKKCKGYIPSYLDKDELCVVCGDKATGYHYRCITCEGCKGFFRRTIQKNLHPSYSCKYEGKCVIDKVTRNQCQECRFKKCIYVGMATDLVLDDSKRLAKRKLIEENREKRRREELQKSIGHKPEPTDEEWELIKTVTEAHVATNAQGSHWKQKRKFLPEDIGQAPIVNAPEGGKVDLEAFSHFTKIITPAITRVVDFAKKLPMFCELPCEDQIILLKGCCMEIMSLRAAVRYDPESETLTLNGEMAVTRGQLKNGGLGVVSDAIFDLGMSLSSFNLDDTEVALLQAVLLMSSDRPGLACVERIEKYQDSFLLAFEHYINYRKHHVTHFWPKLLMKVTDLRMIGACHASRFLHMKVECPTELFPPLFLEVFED
# Method in brief: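 TR-UAS-bla-GripTite HEK 293 cells in medium with 2% charcoal/dextran FBS, 0.1 mM NEAA and 1 mM sodium pyruvate were treated with titrated compounds for 18 hrs at 37 C. Beta-lactamase reporter was read with CCF4 dye (ex 405, em 460/530 nm); EC50 from Hill fits.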
# [9] = qHTS assay for small molecule antagonists of retinoid X receptor alpha signaling (AID 588546; active means well fitted inhibition curve with a large enough effect in the signal ratio, with a control signal flat, not every such curve was filed as active; the % refers to the signal ratio;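 further: cells stimulated with 9-cis-retinoic acid as agonist; on the % scale 0 is the no-effect control and ±100 the full control effect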); details: HEK293T RXRa-UAS-bla, beta-lactamase ratio, antagonist mode; measured here: W530 green channel, cytotoxicity proxy
# Method in brief: (§1)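 Beta-lactamase reporter inhibition, read as CCF4 fluorescence ratio (ex 405, em 460/530 nm) after 2 h at RT. HEK293T UAS-bla cells, 2500/well, were stimulated with 9-cis-RA at 500 or 100 nM final alongside test compound for 18 h at 37 C.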
# [10] = target: Retinoic acid receptor RXR-alpha (Homo sapiens) (UniProt P19793); test: as above; details: HEK293T RXRa-UAS-bla, beta-lactamase ratio, antagonist mode
# Chain of Retinoic acid receptor RXR-alpha (Homo sapiens) (P19793 whole entry, looked up): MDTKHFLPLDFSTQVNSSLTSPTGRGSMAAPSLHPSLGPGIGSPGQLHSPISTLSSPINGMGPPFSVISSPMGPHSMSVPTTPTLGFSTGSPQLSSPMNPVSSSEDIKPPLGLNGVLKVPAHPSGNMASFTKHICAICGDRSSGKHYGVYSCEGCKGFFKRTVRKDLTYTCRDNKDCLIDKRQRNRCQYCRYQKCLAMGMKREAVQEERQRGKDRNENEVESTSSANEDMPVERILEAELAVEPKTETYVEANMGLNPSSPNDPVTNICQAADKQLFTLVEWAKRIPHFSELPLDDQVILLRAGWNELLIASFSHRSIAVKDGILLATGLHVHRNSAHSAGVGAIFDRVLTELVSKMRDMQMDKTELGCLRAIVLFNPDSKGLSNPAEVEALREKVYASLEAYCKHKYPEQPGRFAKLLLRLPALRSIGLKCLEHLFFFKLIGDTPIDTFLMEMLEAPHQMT
# Method in brief: as §1
# [11] = target: Thyroid hormone receptor beta (Homo sapiens) (UniProt P10828); test: qHTS assay for small molecule antagonists of thyroid hormone receptor beta signaling (AID 588547; active means well fitted inhibition curve with a large enough effect in the signal ratio, with a control signal flat, not every such curve was filed as active; the % refers to the signal ratio;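 further: cells stimulated with 0.4 nM T3 agonist during compound exposure; on the % scale 0 is the no-effect control and ±100 the full control effect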); details: TR-UAS-bla HEK293, beta-lactamase ratio, antagonist mode, 18 h
# Method in brief: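 TR-UAS-bla GripTite HEK293 cells in 2% charcoal/dextran FBS medium; compounds 0.59 nM to 92 uM with T3 at 0.4nM final, 18 h at 37 C. Beta-lactamase read by CCF4 fluorescence (460/530 nm); Hill fits gave IC50 and efficacy.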
# [12] = target: Estrogen receptor (Homo sapiens) (UniProt P03372); test: qHTS assay for small molecule agonists of estrogen receptor alpha signaling (AID 588514; calls by dose curve;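 further: 0% = vehicle only and 100% = reference agonist; nearly all actives have a fitted effect of over 70% in size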)
# Chain of Estrogen receptor (Homo sapiens) (P03372 whole entry, looked up): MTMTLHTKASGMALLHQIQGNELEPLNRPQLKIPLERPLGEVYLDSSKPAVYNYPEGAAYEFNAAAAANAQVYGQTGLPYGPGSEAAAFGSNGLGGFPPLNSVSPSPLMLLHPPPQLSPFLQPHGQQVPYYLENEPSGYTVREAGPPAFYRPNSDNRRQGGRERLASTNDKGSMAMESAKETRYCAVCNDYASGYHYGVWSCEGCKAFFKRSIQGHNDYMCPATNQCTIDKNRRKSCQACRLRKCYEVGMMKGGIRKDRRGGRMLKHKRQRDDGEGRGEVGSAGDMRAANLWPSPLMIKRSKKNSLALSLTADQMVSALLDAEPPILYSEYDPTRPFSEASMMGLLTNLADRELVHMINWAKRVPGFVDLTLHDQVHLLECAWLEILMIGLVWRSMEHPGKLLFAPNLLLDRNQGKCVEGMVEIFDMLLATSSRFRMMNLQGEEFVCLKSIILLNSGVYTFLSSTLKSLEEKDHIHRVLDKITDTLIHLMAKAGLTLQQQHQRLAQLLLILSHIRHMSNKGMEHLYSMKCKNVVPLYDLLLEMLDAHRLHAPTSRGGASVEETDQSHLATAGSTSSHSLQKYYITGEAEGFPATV
# Method in brief: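 Efficacy is expressed against 20 nM 17-beta-estradiol (100%) and DMSO basal (0%); EC50 from Hill equation. Assay: beta-lactamase reporter in ER-alpha-UAS-bla HEK 293 cells, 18 h compound incubation, CCF4 detection.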
# [13] = target: Glucocorticoid receptor (Homo sapiens) (UniProt P04150); test: qHTS assay for small molecule agonists of glucocorticoid receptor signaling (AID 588532; active means well fitted curve in the direction sought with a large enough effect in the signal ratio, with a control signal flat; the % refers to the signal ratio;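 further: 100% = dexamethasone at 0.1 µM and 0% = DMSO only wells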); details: HeLa MMTV-bla, beta-lactamase ratio, agonist, 18 h; activation: stronger effect = higher value, percent of dexamethasone control, DMSO zero
# Chain of Glucocorticoid receptor (Homo sapiens) (P04150 whole entry, looked up): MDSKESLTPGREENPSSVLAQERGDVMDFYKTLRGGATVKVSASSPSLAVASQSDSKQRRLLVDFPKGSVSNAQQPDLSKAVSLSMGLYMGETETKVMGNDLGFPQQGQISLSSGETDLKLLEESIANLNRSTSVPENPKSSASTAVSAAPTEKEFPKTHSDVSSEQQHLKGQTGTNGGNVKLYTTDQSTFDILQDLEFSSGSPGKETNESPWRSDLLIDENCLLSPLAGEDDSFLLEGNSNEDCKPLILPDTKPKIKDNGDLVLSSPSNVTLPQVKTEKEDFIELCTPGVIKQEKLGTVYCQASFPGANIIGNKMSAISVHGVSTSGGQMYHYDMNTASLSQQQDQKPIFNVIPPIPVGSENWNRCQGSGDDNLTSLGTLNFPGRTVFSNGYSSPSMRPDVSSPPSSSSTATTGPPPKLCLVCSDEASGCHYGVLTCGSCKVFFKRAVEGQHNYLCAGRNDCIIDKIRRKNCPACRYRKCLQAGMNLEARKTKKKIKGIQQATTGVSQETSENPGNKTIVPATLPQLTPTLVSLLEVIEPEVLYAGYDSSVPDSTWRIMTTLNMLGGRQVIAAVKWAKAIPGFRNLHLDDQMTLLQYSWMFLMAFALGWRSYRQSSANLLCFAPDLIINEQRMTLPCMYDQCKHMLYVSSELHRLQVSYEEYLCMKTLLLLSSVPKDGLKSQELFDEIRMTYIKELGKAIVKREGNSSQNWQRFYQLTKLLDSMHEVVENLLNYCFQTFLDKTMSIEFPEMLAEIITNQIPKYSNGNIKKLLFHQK
# Method in brief: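 MMTV-bla HeLa beta-lactamase reporter cells in 1% charcoal/dextran FBS medium, compounds up to 92 uM for 18 h at 37 C, CCF4 readout; normalized to 0.1 uM dexamethasone (100%), EC50 and efficacy from Hill fits.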
# [14] = qHTS assay for small molecule activators of the nuclear factor-kappa B (NF-kB) signaling pathway (AID 651749; active means well fitted activation curve with a large enough effect in the signal ratio; the % refers to the signal ratio; further: % of control where 0% means no effect); details: NF-kB-bla ME-180 cells, beta-lactamase FRET ratio, 16 h; activation: stronger effect = higher value
# Method in brief: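 In this qHTS format, compounds acting as activators increase NF-kB-driven beta-lactamase in ME-180 cells, measured as disrupted FRET after 16 hr exposure at 37C and 5% CO2.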
# [15] = qHTS assay for environmental chemicals that activate the Aryl hydrocarbon Receptor (AhR) signaling pathway (AID 651777); details: 1A2-DRE human hepatoma cells, luciferase, 24 h; activation: stronger effect = higher value; further: nearly all actives have a fitted effect of over 15% in size; further: potency means the concentration at half of the fitted maximal effect; on activation: % of control where 0% means no effect
# Method in brief: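 AhR activation is scored as a rise in luciferase from a stable DRE–CYP1A2 promoter construct in human hepatoma cells. Treatment lasts 24 hr at 37 C; detection uses One-Glo after 30 min at room temperature.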
# [16] = target: Peroxisome proliferator-activated receptor alpha (Homo sapiens) (UniProt Q07869); test: qHTS assay for small molecule agonists of the peroxisome proliferator-activated receptor alpha (PPARalpha) signaling pathway (AID 651778); details: PathHunter PPARalpha complementation, chemiluminescence, 6 h; max response: stronger effect = higher value; further: % of control where 0% means no effect
# Chain of Peroxisome proliferator-activated receptor alpha (Homo sapiens) (Q07869 whole entry, looked up, the tested form may be a part): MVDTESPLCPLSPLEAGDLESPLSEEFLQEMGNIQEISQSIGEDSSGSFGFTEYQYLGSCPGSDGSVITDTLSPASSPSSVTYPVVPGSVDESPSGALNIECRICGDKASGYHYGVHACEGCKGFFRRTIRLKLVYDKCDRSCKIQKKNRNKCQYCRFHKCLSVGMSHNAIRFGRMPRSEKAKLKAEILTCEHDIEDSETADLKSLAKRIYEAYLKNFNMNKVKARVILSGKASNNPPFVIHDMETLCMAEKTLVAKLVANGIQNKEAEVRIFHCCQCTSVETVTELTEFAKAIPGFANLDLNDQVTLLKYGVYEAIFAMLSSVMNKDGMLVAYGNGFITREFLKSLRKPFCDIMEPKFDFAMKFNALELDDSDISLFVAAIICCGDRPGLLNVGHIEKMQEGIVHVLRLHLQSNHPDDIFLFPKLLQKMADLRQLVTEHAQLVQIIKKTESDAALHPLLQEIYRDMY
# Method in brief: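 Enzyme-fragment complementation assay in which ligand-bound PPARalpha translocates and forms an active enzyme that generates chemiluminescence. Cells were plated overnight, exposed to compound for 6 hr at 37 C, and then given detection reagent for 60 min at room temperature.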
# [17] = qHTS assay for small molecule agonists of the antioxidant response element (ARE) signaling pathway measured by Nrf2-dependant transcriptional activity - cell viability counter screen (AID 720653; active means well fitted curve in the direction sought with a large enough effect in the repeat runs; an effect the other way counts as inactive or inconclusive; further: on the % scale 0 is the no-effect control and ±100 the full control effect); details: ARE-bla HepG2 viability, CellTiter-Glo ATP luminescence, 16 h; max response: stronger effect = lower value
# Method in brief: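 ARE-bla HepG2 cells treated with compounds for 16 h at 37C; this counter screen measures viability as intracellular ATP by CellTiter-Glo luminescence after 30 min at room temperature.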
# [18] = qHTS assay for cell viability of the p53RE-bla HCT-116 cell line (AID 743292); further: on the % scale 0 is the no-effect control and ±100 the full control effect; nearly all actives have a fitted effect of over 55% in size
# Method in brief: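 Quantitative high-throughput format: compounds in DMSO were pinned onto p53RE-bla HCT-116 cells (4,000/well) and incubated 16 h at 37 C. Total intracellular ATP, read by CellTiter-Glo luminescence, reflects viable cell number.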
# [19] = target: Nuclear receptor subfamily 1 group I member 2 (Rattus norvegicus) (UniProt Q9R1A7); test: qHTS assay for small molecule activators of the rat pregnane X receptor (rPXR) signaling pathway (AID 651751; call rule not given here; further: 0% is about no effect); details: rPXR reporter cells, luciferase (One-Glo), 24 h
# Chain of Nuclear receptor subfamily 1 group I member 2 (Rattus norvegicus) (Q9R1A7 whole entry, looked up): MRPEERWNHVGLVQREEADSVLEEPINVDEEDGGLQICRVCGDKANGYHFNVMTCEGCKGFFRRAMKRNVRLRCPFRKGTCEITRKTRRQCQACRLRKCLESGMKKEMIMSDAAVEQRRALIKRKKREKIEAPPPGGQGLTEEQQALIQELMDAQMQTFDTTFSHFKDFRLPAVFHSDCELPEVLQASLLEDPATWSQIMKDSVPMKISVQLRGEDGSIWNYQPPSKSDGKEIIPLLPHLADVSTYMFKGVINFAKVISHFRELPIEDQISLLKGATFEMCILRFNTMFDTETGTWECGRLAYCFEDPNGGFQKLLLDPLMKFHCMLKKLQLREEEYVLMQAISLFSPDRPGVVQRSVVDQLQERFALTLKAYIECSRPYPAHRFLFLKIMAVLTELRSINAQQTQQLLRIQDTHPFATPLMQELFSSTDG
# [20] = Nrf2 qHTS screen for inhibitors: Validation (AID 493153; active means well fitted inhibition curve with a large enough effect in the main read-out, with a control signal flat, not every such curve was filed as active; further: potency means the concentration at half of the fitted maximal effect); details: A549 ARE-Fluc reporter, 18-24 h; Potency: luciferase luminescence; viability change: measured here: cytotoxicity max response
# Method in brief: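 A549 ARE_Fluc, 5% FBS OPTI-MEM; cpd titration, 18-24 h, 37°C/5% CO2. Read 1: CellTiter-Fluor (Ex 405/Em 525), cytotox. Read 2: luciferase lum, Nrf2 activity.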
compound,measurement,setting,value
C[C@@H]1CC[C@H]2[C@@H](C)C(=O)O[C@@H]3OC4(C)CC[C@@H]1C32OO4 (some centres not stated),Potency,[1],0.136 µM (active)
same,remaining parasite growth % (stronger effect = lower value),[2],-0.139% [at 57.5 µM]
same,"activity, percent of control",[3],0.0598% [at 57.5 µM]
same,"remaining proliferation (% of control), lower = more inhibition",[4],0.0815% [at 57.5 µM]
C#CCN1CC(=O)N(COC(=O)[C@@H]2[C@@H](C=C(C)C)C2(C)C)C1=O,activation,[5],5.41% (inactive)
same,Potency,[6],inactive
same,Potency,[7],inactive
same,Potency,[8],inactive
same,max response,[9],-1.89%
same,max response,[10],-19.9% (inactive)
same,activity change % (negative = inhibition),[11],21.3% (inactive)
CC(C)=CC1C(C(=O)OCc2coc(Cc3ccccc3)c2)C1(C)C (configuration not stated),Potency,[12],inactive
same,activation,[13],2.93% (inactive)
same,Potency,[6],inactive
same,Potency,[8],inactive
same,max response,[9],-14.2%
same,max response,[10],3.05% (inactive)
same,activation,[14],0.13% (inactive)
same,activation,[15],3.96% (inactive)
same,max response,[16],-0.283% (inactive)
same,max response,[17],-23.8% (inactive)
same,Potency,[18],inactive
same,max response,[19],7.41% (inactive)
CC[C@@H](CO)Nc1nc(NCc2ccccc2)c2ncn(C(C)C)c2n1,Potency,[20],18.4 µM (active)
same,viability change,[20],-22.6%
O=C(NC(=O)c1c(F)cccc1F)Nc1ccc(Cl)cc1,Potency,[12],inactive
same,activation,[5],1.72% (inactive)
same,Potency,[7],inactive
same,max response,[9],-10.4%
same,max response,[10],-3.02% (inactive)
same,activity change % (negative = inhibition),[11],-1.34% (inactive)
same,activation,[14],0.393% (inactive)
same,Potency,[15],2.51 µM (active)
same,max response,[16],-1.48% (inactive)
same,max response,[17],-7.3% (inactive)
same,Potency,[18],inactive
same,max response,[19],11% (inactive)
